PubChem BioAssay AID1508600 (Functional Genomics Laboratory (NCATS/FGL), 2020)
Among all 53,000 sequences or so, about 3,700 (7%) were called active. Only a selection was taken, and actives are over-represented in it overall. Values without a mark were called inactive.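 The calls were made as follows: active = gene knockdowns whose robust z-score for IL-1 alpha signal is at least 2 or at most -2, so actives lie on both sides; inactive = the rest.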

experiment: Components of the Cytosolic LPS Sensing Pathway: Gene Identification via Genome-wide siRNA Screen; settings: RAW264.7 macrophages, IL-1a HTRF, actives lie on both sides, screened at 100 nM (by protocol), cells primed 5 h with Pam3CSK4 first;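 also: robust z of the log signal after scaling to non-targeting control siRNA wells of the plate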
In short: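 RAW264.7; siRNA 100 nM final, RNAiMAX, 48h 37 degrees C; Pam3CSK4 5 h; LipidA + TransIT-TKO 24 h; IL-1a HTRF; CellTiter-Glo viability; robust z vs negative-control median.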

| Sequence | z-score |
| --- | --- |
| GCAGUAACUGUGUCAAAAUTT against Zan | 0.879 |
| GCUAUUAAUAUCCUGGUCCTT against Slc7a2 | -0.543 |
| CCUAUGCUAUGUAGUUUAATT against Adam21 | 5.58 (active) |
| CCAUCUUCAGCAGUGGAAATT against Rph3al | -1 |
| GGAGAAAAAGGGAAAGAAUTT against Dlx4 | 0.0644 |
| CCCACUGUGAAGAGAGGCATT against Xlr3c | -1.41 |
| GCAGAUCACUGGAGUAAACTT against Spz1 | -0.381 |
| GCCGUUUUAUGUGGCAGAATT against Slc35d3 | 0.141 |
| GGAUUGAAACAGAUGAGAGTT against Gtf2e1 | 0.833 |
| GGUUUAAGAAUGAAGUGGATT against Mtmr3 | -1.18 |
| GGUCAGAGGUCGACCUAUUTT against Oas1h | -2.18 (active) |
| GGACAUUGUCUACAAGUUGTT against Pcgf2 | 1.12 |
| GCCUGUUCUCAAGACUGACTT against Sema4a | 2.06 (active) |
| GGAACCUAUCCAAGAAGUATT against Ckap2 | 0.428 |
| GGGAGCUCCAUUUAAAUUATT against Cnot6 | -0.516 |
| GGAACAUUGAAAGGAUUAATT against Smc3 | -1.9 |
| UUGUUAUAGCACUUCCAAATT against Vwa3b | 2.12 (active) |
| GGAAAGGAAUGUUCAAAUUTT against Psmb8 | 2.02 (active) |
| GCUCAUUGCACUUGCCAAGTT against Tcea2 | -0.0377 |
| GAACUCUUCCAGUGGAAGUTT against Dctpp1 | -1.5 |
| GGAUGAGAGGUAAAGUAACTT against Nptxr | 0.802 |
| CCCUAACCUCAUUUCAUGUTT against Vmn1r63 | -1.01 |

| Sequence | z-score |
| --- | --- |
| GCCAUGCCUUAAUCUUGGUTT against Cd300lf | 0.0466 |
| CGGUAGAGUCAGCAUUUGATT against Sez6 | -0.231 |
| CGUGGACUCUAUAAUCAACTT against Map7d1 | 2.47 (active) |
| GGUGAUGAAGAGGUUCCCUTT against Fzd4 | -0.868 |
| CCCAUGAUAAUGAAUUAGCTT against Olfr378 | -0.537 |
| GGGUCUUAUGGAAGUGUUUTT against Stk3 | 7.27 (active) |
| CCUCUUCUGCGCGGAUUUGTT against Ffar4 | 0.708 |
| GCUACUUAAGGGUUUGGAUTT against Pcdhb3 | 4.67 (active) |
| GCUAUCUCCACUCUGAGUCTT against Spryd4 | -0.342 |
| GGAAGAAAAAAAAUCUCCATT against Frmd3 | 0.577 |
| GGAUGAGUUGUCAUUGAUATT against Nck1 | 0.998 |
| GCUCCUAUGCAAACAUUGCTT against Olfr1390 | 0.489 |
| GGAGAACUCUUUCAGAUUCTT against Stk36 | 0.957 |
| CCAGCUUUUGUUUGUUAGATT against Trappc11 | 0.56 |
| GGGAGAGAGUUGGCUCUGATT against Prg3 | -0.184 |
| GGAGAAGAUGUCAUCCAGATT against Zfp467 | -0.37 |
| GGAUAAAGUCACCUUCAUCTT against Itgam | 1.86 |
| GGCUAAUUCUCAAAGAGAUTT against Dnttip2 | -1.87 |
| CGCACAAAGGAUUUUUGUATT against Epha7 | -0.064 |
| GGAAACCAUUGAAGAUGUUTT against Psmd13 | -1.2 |
| GGACUGUUUUGUCUUGAAGTT against Gm5124 | -1.04 |
| GCAACGACUCUAAUGACUUTT against Slc38a1 | -0.515 |

| Sequence | z-score |
| --- | --- |
| GGACCUUUUAUCUGAAAUGTT against Papln | 1.54 |
| CCUCAUUCAAGAAACCUCATT against Comtd1 | -1.13 |
| CCGUUUCUAUCGAGUGAAATT against Celf2 | 0.581 |
| GCCGCAUCCACACAUCUCUTT against Daam2 | 0.465 |
| CGCGUUUCGUGUUUCAAAATT against Mus81 | -0.464 |
| GCGGAGUGUGAAACACUGATT against Ccdc32 | 0.842 |
| CCCAAGAAGUUUUAUUCUGTT against Zbbx | -0.221 |
| CCGUAUAAACAUUUAUGAGTT against Bmp4 | -0.295 |
| GGACAGUGGAAGGAAUCCATT against 2310033P09Rik | -2.91 (active) |
| GGUUCAGCUGGUCCUAUCUTT against Olfr1099 | -2.07 (active) |
| GGCCAGUGAGCAGCAUUAUTT against Krt222 | 0.787 |
| GAUCUUAGCUGUGUGUGUGTT against Pf4 | -2.57 (active) |
| GGCUACCCUUUUGAACCUCTT against Psmd3 | -2.81 (active) |
| GCAGAUUAGCUUCGUCAACTT against Top2a | -0.588 |
| GCUACAGGUCAAUGUCGUGTT against Tcte2 | -1.61 |
| CCUAGUUGAAAAUUGGGAATT against Fuca2 | 0.354 |
| GGACUAUUCACACUAAGUCTT against Them5 | -0.214 |
| GGGCAGAUCCUAAUAAGCATT against Irs3 | -1.21 |
| GGAGACUGUAGACUUAAAGTT against Rnf25 | -1.24 |
| GCUAAGAAACUGGUCUCAUTT against Reg4 | -0.151 |
| CCUAGGAUAGAGAUUGUUGTT against Ndufaf3 | 0.135 |
| GGCUUUCCUCCAGAUAAACTT against Il6st | -0.856 |

| Sequence | z-score |
| --- | --- |
| CCAUUGUUUGACUCAAAACTT against Gjc3 | 0.62 |
| GGACUAUAGAUCCUAAGUCTT against Kcnab2 | -0.246 |
| CCAGCAUCUACUGUCUGACTT against Sstr1 | 4.2 (active) |
| CGGCUUAUGAGUUAAAGACTT against Rad51b | -1.03 |
| GCGAGUUUUUGGAUGGUAGTT against Slc4a3 | 0.243 |
| GGCAAUUCAUUGCAUGUUATT against Cdc42ep3 | -0.177 |
| GGAUUGUUUAUCUGUCUUCTT against Cyp3a44 | -1.05 |
| GGAGCGAGUAGACAUUCUGTT against Rdh13 | 1.72 |
| GGUGUGAAGGAGAAGUUCATT against Atp6v1a | 2.01 (active) |
| GCCAUUAAUCUCACAUGUATT against Crebrf | 1.39 |
| GGUGUGGGUGACAAGGUUATT against Tymp | 0.153 |
| GGCUUACGAUGAAAAUAAATT against Lca5 | -1.94 |
| GGCAUACCGGAAACUUGCCTT against Dnajb13 | -0.266 |
| CCAUAAAUCACUCAGUUUGTT against Adad1 | 0.222 |
| GCUGCUUGCUGACCUCCUATT against Olfr522 | 0.358 |
| GGCUCAAGUAUGAGUCUCATT against Calhm2 | 0.73 |
| GGUCAUCAUGAGCCCAUGUTT against Olfr1341 | -1.72 |
| GGGUAACAGAUGAAGGGUCTT against Synpo2l | 2.48 (active) |
| GGAAGACCAGCAGUUAAGATT against Grb10 | -1.56 |
| CGGGCAGUACUAUGAUUUGTT against Ppp1cc | 2.09 (active) |
| GGAUCUAUAAGGACUACAUTT against Bmp7 | 4.01 (active) |
| GGCAGCUGGAAAGACAAAATT against Snca | 1.19 |

| Sequence | z-score |
| --- | --- |
| GGAAGUAGAUUAGAUGGUATT against Akt3 | 0.52 |
| GCUUGAUAGGGAACUUAAUTT against Olfr805 | -1.57 |
| GGACUACAUGGAUGCCAUGTT against Prkrip1 | 0.482 |
| GGUGUGGACUAUGAUACCATT against Anxa9 | 0.984 |
| GGAAAGAUAGAAGACAAACTT against Spry4 | -0.0777 |
| GGAACUGCCCAGUUCUUAATT against Ppan | 0.424 |
| CGAGUGUUUGGACAACAAUTT against Ldlr | 0.391 |
| GGCGUGAACCAAACAGACUTT against Calcrl | -0.604 |
| CCAUAUUUGAAGAAGUCCATT against Espl1 | -0.325 |
| GGACACUUUCAGACCUUAGTT against Ankrd27 | -0.116 |
| GGAACUGCCAUUGUAUGGGTT against Myo1g | -0.568 |
| AGCUGACUGUAAAAAAACCTT against Fuom | 0.19 |
| GGUUCACUCCUGAUACCACTT against Ddo | 1.29 |
| GCCCUCCAACCUCGAUAACTT against Shisa7 | 2.9 (active) |
| GGGAAAACCAUACAAAAUATT against Olfr228 | -0.525 |
| GGAGUUUCACCAGAAGGCUTT against Ttc24 | 1.63 |
| GGAUAUUCAGCACUGGGAATT against Rrm2 | -0.525 |
| GCUGGGAUAUGAAAUCUAUTT against Gprc6a | 2.74 (active) |
| GGAGAAGAACAGAACAUGATT against Igf2 | 2.36 (active) |
| GCGCAGAUAUCCUGGUUUGTT against Dhx36 | 2.28 (active) |
